Laboratory results: PubChem BioAssay (EPA / NIEHS)
Calls of active or inactive are those of the source. The calls were made as follows: active = hit-call score of the fitted dose curve at least 0.9, where 1 is the maximum; inactive = score below 0.9.

Legend:
Conditions in all cases: mRNA level, 48 h; actives raise or lower the signal
[1] = read-out: growth arrest and DNA damage 45 (GADD45G), GADD45G (gene 10912); assay: LTEA_HepaRG_GADD45G: Life Technologies and Expression Analysis (LTEA) Assay for growth arrest and DNA damage 45 (GADD45G) using HepaRG (AID 2283499)
Outline: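 HepaRG, 48 h exposure, top 100 uM, half-log 8-point series, 0.5% DMSO vehicle, duplicates. Readout: GADD45G transcript by qRT-PCR (Fluidigm array), housekeeping-normalised (ACTB/GAPDH/POLR2A). Bidirectional curve fit vs DMSO baseline.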

[2] = read-out: Glutamate-cysteine ligase regulatory (GCLM), GCLM (gene 2730); assay: LTEA_HepaRG_GCLM: Life Technologies and Expression Analysis (LTEA) Assay for Glutamate-cysteine ligase regulatory (GCLM) using HepaRG (AID 2283500)
Outline: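 Endpoint is GCLM transcript level by qRT-PCR, normalized to three housekeeping genes, after 48 h chemical exposure of human HepaRG cells (0.5% DMSO vehicle, top 100 uM, half-log dilutions). Fitting was bidirectional relative to DMSO.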

[3] = read-out: Glutathione S-transferase M3 (GSTM3), GSTM3 (gene 2947); assay: LTEA_HepaRG_GSTM3: Life Technologies and Expression Analysis (LTEA) Assay for Glutathione S-transferase M3 (GSTM3) using HepaRG (AID 2283501)
Outline: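 qRT-PCR read-out of GSTM3 transcript, normalized to three housekeeping genes, from human HepaRG cells after 48 h chemical exposure. Eight-point half-log series, top 100 uM, 0.5% DMSO vehicle; gain or loss fitted relative to DMSO baseline.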

[4] = read-out: Heat shock 70 kDa protein 1 (HSPA1A), gene 3303; assay: LTEA_HepaRG_HSPA1A: Life Technologies and Expression Analysis (LTEA) Assay for Heat shock 70 kDa protein 1 (HSPA1A) using HepaRG (AID 2283502)
Outline: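 Cells were plated and cultured for 48 h, then switched to serum-free induction medium. Chemicals were added at eight half-log concentrations up to 100 uM for 48 h. RNA was then isolated and HSPA1A measured by qRT-PCR with bidirectional curve fitting against DMSO.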

[5] = read-out: 3-Hydroxy-3-Methylglutaryl-CoA Synthase 2 (HMGCS2), HMGCS2 (gene 3158); assay: LTEA_HepaRG_HMGCS2: Life Technologies and Expression Analysis (LTEA) Assay for 3-Hydroxy-3-Methylglutaryl-CoA Synthase 2 (HMGCS2) using HepaRG (AID 2283504)
Outline: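 qRT-PCR read-out of HMGCS2 transcript, normalised to three housekeeping genes, in HepaRG cells after 48 h chemical exposure. Eight-point curves from 100 uM, half-log dilutions, 0.5% DMSO vehicle; gain or loss fitted relative to DMSO baseline.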

[6] = read-out: HGF (gene 3082); assay: LTEA_HepaRG_HGF: Life Technologies and Expression Analysis (LTEA) Assay for Hepatocyte Growth Facto (HGF) using HepaRG (AID 2283505)
Outline: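 HepaRG, 48 h dosing, 8-pt half-log series from 100 uM in 0.5% DMSO, duplicates. Readout: TaqMan qRT-PCR of HGF mRNA, housekeeping-normalized; bidirectional curve fit vs DMSO baseline.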

[7] = read-out: Insulin Like Growth Factor 1 (IGF1), IGF1 (gene 3479); assay: LTEA_HepaRG_IGF1: Life Technologies and Expression Analysis (LTEA) Assay for Insulin Like Growth Factor 1 (IGF1) using HepaRG (AID 2283506)
Outline: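 Cells are thawed, plated and cultured 48 h, then exposed in duplicate to chemical (highest 100 uM, half-log steps, 0.5% DMSO) for another 48 h. Total RNA is analysed by Fluidigm qRT-PCR for IGF1 expression relative to vehicle.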

[8] = read-out: Intercellular Adhesion Molecule 1 (ICAM1), ICAM1 (gene 3383); assay: LTEA_HepaRG_ICAM1: Life Technologies and Expression Analysis (LTEA) Assay for Intercellular Adhesion Molecule 1 (ICAM1) using HepaRG (AID 2283507)
Outline: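 HepaRG, 48 h exposure, 8-pt half-log series from 100 uM, 0.5% DMSO vehicle, duplicates. Readout: TaqMan qRT-PCR mRNA, housekeeping-normalized (ACTB/GAPDH/POLR2A). Bidirectional curve fit vs DMSO baseline.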

[9] = read-out: Insulin-like growth factor-binding protein 1 (IGFBP1), IGFBP1 (gene 3484); assay: LTEA_HepaRG_IGFBP1: Life Technologies and Expression Analysis (LTEA) Assay for Insulin-like growth factor-binding protein 1 (IGFBP1) using HepaRG (AID 2283508)
Outline: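 qRT-PCR mRNA read-out (TaqMan, Fluidigm array), normalised to three housekeeping genes; HepaRG cells, 48 h exposure, 8-pt half-log series from 100 uM, 0.5% DMSO vehicle; bidirectional curve fit vs DMSO baseline.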

[10] = read-out: Interleukin 6 (IL6), IL6 (gene 3569); assay: LTEA_HepaRG_IL6: Life Technologies and Expression Analysis (LTEA) Assay for Interleukin 6 (IL6) using HepaRG (AID 2283509)
Outline: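 qRT-PCR read-out of IL6 transcript, normalized to three housekeeping genes, after 48 h chemical exposure of HepaRG cells; 8-point half-log series, top 100 uM, 0.5% DMSO vehicle. Bidirectional curve fitting against DMSO baseline.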

[11] = read-out: Interleukin 6 Receptor (IL6R), IL6R (gene 3570); assay: LTEA_HepaRG_IL6R: Life Technologies and Expression Analysis (LTEA) Assay for Interleukin 6 Receptor (IL6R) using HepaRG (AID 2283510)
Outline: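 Cells were thawed, plated and cultured 48 h, then medium was changed to serum-free induction medium. Chemicals were added in duplicate (100 uM top, half-log steps, 0.5% DMSO) for 48 h. Lysates were analyzed by qRT-PCR for IL6R expression.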

[12] = read-out: Potassium channel subfamily K member 1 (KCNK1), KCNK1 (gene 3775); assay: LTEA_HepaRG_KCNK1: Life Technologies and Expression Analysis (LTEA) Assay for Potassium channel subfamily K member 1 (KCNK1) using HepaRG (AID 2283511)
Outline: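 HepaRG, 48 h exposure, 8-pt half-log series top 100 uM, 0.5% DMSO vehicle, duplicates. Readout: KCNK1 transcript by qRT-PCR (Fluidigm array), housekeeping-normalized; bidirectional curve fit relative to DMSO baseline.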

[13] = read-out: Keratin 19 (KRT19), KRT19 (gene 3880); assay: LTEA_HepaRG_KRT19: Life Technologies and Expression Analysis (LTEA) Assay for Keratin 19 (KRT19) using HepaRG (AID 2283512)
Outline: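 HepaRG, 48 h chemical exposure, 8-pt half-log CRC from 100 uM, 0.5% DMSO vehicle, duplicates. Readout: TaqMan qRT-PCR of KRT19 mRNA, housekeeping-normalized (ACTB/GAPDH/POLR2A). Bidirectional fit vs DMSO baseline.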

[14] = read-out: JUN Transcription Factor, JUN (gene 3725); assay: LTEA_HepaRG_JUN: Life Technologies and Expression Analysis (LTEA) Assay for JUN Transcription Factor using HepaRG (AID 2283513)
Outline: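 Read-out is JUN transcript level by TaqMan qRT-PCR, normalized to ACTB, GAPDH and POLR2A, after 48 h chemical treatment of HepaRG cells. Concentration-response spanned eight half-log points up to 100 uM in 0.5% DMSO.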

[15] = read-out: Lipase C (LIPC), LIPC (gene 3990); assay: LTEA_HepaRG_LIPC: Life Technologies and Expression Analysis (LTEA) Assay for Lipase C (LIPC) using HepaRG (AID 2283514)
Outline: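 HepaRG, 48 h exposure, 8-pt half-log series from 100 uM in 0.5% DMSO, duplicates. Readout: LIPC mRNA by Fluidigm qRT-PCR, housekeeping-normalized (ACTB/GAPDH/POLR2A). Gain or loss fitted bidirectionally against DMSO baseline.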

[16] = read-out: Lipoprotein lipase (LPL), LPL (gene 4023); assay: LTEA_HepaRG_LPL: Life Technologies and Expression Analysis (LTEA) Assay for Lipoprotein lipase (LPL) using HepaRG (AID 2283515)
Outline: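 HepaRG, 48 h exposure, 8-pt half-log dilutions from 100 uM, 0.5% DMSO vehicle, duplicates; qRT-PCR (Fluidigm array) of LPL mRNA vs housekeeping genes; bidirectional curve fit relative to DMSO baseline.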

[17] = read-out: MicroRNA 122 (MIR122), gene 406906; assay: LTEA_HepaRG_MIR122: Life Technologies and Expression Analysis (LTEA) Assay for MicroRNA 122 (MIR122) using HepaRG (AID 2283516); also: the transcript read is the microRNA miR-122
Outline: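 Human liver HepaRG cultures receive test chemicals for 48 h at eight half-log concentrations from 100 uM. Expression is quantified by qRT-PCR with ACTB/GAPDH/POLR2A normalization and fitted bidirectionally against 0.5% DMSO.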

[18] = read-out: matrix metalloproteinase-10 (MMP10), MMP10 (gene 4319); assay: LTEA_HepaRG_MMP10: Life Technologies and Expression Analysis (LTEA) Assay for matrix metalloproteinase-10 (MMP10) using HepaRG (AID 2283517)
Outline: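 Transcript levels come from Fluidigm qRT-PCR normalized to three housekeeping genes, with curves fitted bidirectionally against 0.5% DMSO. Human HepaRG cells were dosed for 48 hours at concentrations up to 100 uM.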

[19] = read-out: MYC, MYC (gene 4609); assay: LTEA_HepaRG_MYC: Life Technologies and Expression Analysis (LTEA) Assay for MYC using HepaRG (AID 2283518)
Outline: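 qRT-PCR read-out of MYC transcript (Fluidigm TaqMan, housekeeping-normalized) after 48 h chemical exposure of HepaRG cells; eight concentrations, top 100 uM, half-log steps. Bidirectional curve fitting against 0.5% DMSO vehicle baseline.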

Measured: AC50

CC(CO)OC(C)CO (stereo unspecified) (tested in a mixture with another compound)
inactive: all assays above

CCOC(=O)C(C)(C)Oc1ccc(Cl)cc1
active: [5] 9.92 µM
inactive: all other assays above

Nc1nc(N)c2nc(CNc3ccc(C(=O)N[C@@H](CCC(=O)O)C(=O)O)cc3)cnc2n1
active: [9] 0.0937 µM
inactive: all other assays above

CC1(C)NC(=O)NC1=O
inactive: all assays above
